Screening data deposited in PubChem by University of Kansas High Throughput Screening Laboratory.
Pf apPOL inh: Pf-apPOL DNA polymerase inhibition; Recombinant Pf-apPOL, molecular beacon fluorescence, 1.5 h; inhibition, % at 10 µM; 0.25% of 210,000 active; AID 1794808
mHTT CaM bind: disrupts binding of mutant huntingtin to calmodulin. P42858. AlphaScreen His-mHTT/GST-CaM binding, luminescence. inhibition, % at 15 µM. 3.6% of 190,000 active. AID 1671202;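 note: 0% = both proteins with DMSO and 100% = one protein alone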
* marks the source's active call; other numbers are inactive results; . = not tested or not shown. This is one part of a sample in which hits are shown more often than they occur. Cut-off read from the data, not from the text of the source: active = inhibition above about 50%; inactive = the rest.

SMILES | Pf apPOL inh | mHTT CaM bind
CC1(C)CC(=O)C2=C(C1)N(c1cc(C(F)(F)F)ccc1Cl)C(N)=C(C#N)C2c1cccnc1 (stereo not given) | -1.2 | 10.0
Oc1[nH]c(=S)sc1C=CC=CC=Nc1ccccc1 | . | 95.2*
COc1ccc(N(CC(=O)Nc2ccc(C(N)=O)cc2)S(C)(=O)=O)cc1Cl | -6.9 | 5.1
COc1cc(C(=O)N2CCC(C(=O)Nc3cccc(C)c3C)CC2)cc(OC)c1OC | -5.9 | 4.8
Cc1ccc(C2C=C(c3cccc(Br)c3)Nc3ncnn32)cc1 (stereo not given) | -8.5 | 14.0
COc1ccccc1N1CCN(C(=O)c2cn(-c3ccc(F)cc3F)c(=O)c3ccccc23)CC1 | -4.0 | 36.0
CCC(=O)Nc1cccc(-c2noc(C3CCN(C(=O)C4CC4)CC3)n2)c1 | -3.6 | 2.6
O=C(CCc1nc(-c2ccccn2)no1)NCc1ccc2c(c1)OCO2 | 0.0 | .
CC1=NN(c2ccccc2)C(=O)/C1=C/c1ccc2c(c1)OCO2 | 3.7 | 8.0
O=C(NCCCN1CCCC1=O)C(=O)NCc1cccs1 | -4.8 | -7.3
c1ccc(C2=NN3C(C2)c2ccccc2OC32CCCC2)cc1 (stereo not given) | 29.2 | 51.0*
Cc1ccc(N2C(=O)NC3CC2(C)Oc2ccc(Br)cc23)cc1C (stereo not given) | -1.8 | 36.0
Cc1cccnc1Nc1nc(-c2ccc(O)c(O)c2)cs1 | -3.0 | 62.0*
CC12CC(NC(=O)N1c1cccc(C(=O)NCCc3ccccc3)c1)c1cc(Cl)ccc1O2 (stereo not given) | -2.6 | 47.0
Cc1cccc(NC(c2ccc(Br)cc2)c2ccc3cccnc3c2O)n1 (stereo not given) | 4.0 | 97.0*
CC1=NN(C(=O)c2ccc(Cl)cc2)C(O)(c2cccc([N+](=O)[O-])c2)C1 (stereo not given) | -10.6 | 40.0
COc1cc(/C=C2\C(=O)ON=C2C)ccc1OCc1ccccc1F | -4.5 | 41.0
O=C(/C=C1\Sc2ccccc2NC1=O)NCCCN1CCN(c2ccc(F)cc2)CC1 | -16.6 | 74.0*
O=C(NCc1ccc2c(c1)OCO2)c1ccc2nc(-c3ccccn3)c(-c3ccccn3)nc2c1 | 61.0* | 7.9
O=C(CN1C(=O)C(c2ccccc2)=NC12CCCCCC2)Nc1cccc(F)c1 | -9.2 | 52.0*
COc1cc(/C=C(\C#N)c2nc(-c3ccccc3)cs2)ccc1O | -2.8 | 97.0*
O=C(Nc1ccc(F)cc1F)c1cccs1 | -4.6 | -3.2
CCC(C)NC(=O)CSc1nc2n[nH]c(C)c2c(=N)n1-c1ccc(Br)cc1 (stereo not given) | -1.6 | 75.0*
Nc1ccc(S(=O)(=O)c2ccc(N)c(N)c2)cc1N | 48.1 | 8.7
Cc1nnc(NC(=O)CSc2nnc(-c3ccco3)c(-c3ccco3)n2)s1 | -1.1 | 67.0*
SMILES | Pf apPOL inh | mHTT CaM bind
Cc1ccccc1C(=O)N1CCCCC1CCN1CCN(C)CC1 (stereo not given) | -4.0 | 4.3
O=C(NC1CC1)c1ccccc1OCC1CCN(C(=O)C2CCCCC2)CC1 | 36.7 | 2.6
CCNC(=O)c1ccc2c(c1)CCN2C(=O)C(C)C | -4.1 | 2.8
COc1cc(NC(=O)c2ccc(-c3ccccc3)cc2)c(OC)cc1NC(=O)c1ccccc1 | -11.7 | 2.0
COc1ccc(NC(=O)c2c(NC(=O)CNCCO)sc3c2CCC3)cc1 | -0.6 | 61.5*
COc1cc(C(CCN2CCCC2)c2c(OC)cc(OC)c3c(C)cc(=O)oc23)cc(OC)c1OC (stereo not given) | -13.1 | 10.5
COC(=O)c1ccc(NC(=O)C2CC(=O)N(CCc3c[nH]c4ccc(F)cc34)C2)cc1 (stereo not given) | 1.8 | 59.0*
O=C(CN1C(=O)/C(=C/c2ccccc2F)Sc2ccccc21)N1CCN(C2CCCCC2)CC1 | -22.0 | 75.0*
Nc1cc(C(=O)c2ccc(O)c(N)c2)ccc1O | -8.2 | 17.2
O=C1CCCc2oc3ccc(NS(=O)(=O)c4cc([N+](=O)[O-])ccc4Cl)cc3c21 | 10.1 | 27.0
COc1ccccc1C(=O)N/C(=C/c1ccc2c(c1)OCO2)C(=O)N1CCOCC1 | 2.9 | 1.0
O=C(Cn1nc(-c2ccc(Cl)cc2)c2ccccc2c1=O)Nc1ccccc1 | -4.0 | 0.0
Cc1ccc(NC(=O)N2CCc3nc(-c4ccc(F)cc4)ncc3C2)c(C)c1 | 0.0 | -1.2
CCN(Cc1ccccc1)C(=O)c1oc2ccc(S(=O)(=O)N(CC)CC)cc2c1C | -9.4 | 7.0
O=C(Nc1ccc2oc(-c3cccnc3)nc2c1)c1cccnc1Cl | 1.2 | 1.0
NC(=O)c1cc(NC(=O)c2ccc([N+](=O)[O-])cc2)cc(C(N)=O)c1 | 2.3 | 1.7
O=C(Nc1ccccc1[N+](=O)[O-])c1ccc(Cl)c(S(=O)(=O)NCc2ccccc2)c1 | -6.2 | 33.5
O=C(Nc1cccc2ccc(-n3ccnc3)nc12)c1ccccc1Cl | 1.3 | 61.8*
O=C(NCCCn1ccnc1)c1cc(-c2ccc(Br)cc2)nc2ccccc12 | -2.3 | 43.5
CCc1cc2c(=O)c(-c3nc4ccccc4n3C)c(C(F)(F)F)oc2cc1O | -0.8 | 97.0*
CCN(c1ccc(OC)cc1)S(=O)(=O)c1ccc2[nH]c3c(c2c1)CCCCC3 | -2.6 | 69.6*
COc1cc(OC)c2ccc(=O)oc2c1C(CCN1CCCCC1)c1ccc(N(C)C)cc1 (stereo not given) | -12.3 | 42.3
COc1ccc(C2C=C(c3ccc(Cl)cc3)Nc3ncnn32)c(OC)c1OC (stereo not given) | -2.9 | 89.0*
Cc1nnc(CNC(=O)C(=O)NC(C)c2ccccc2)o1 (stereo not given) | -0.3 | -9.9
CC1=C(C(=O)Nc2ccccc2F)C(c2ccc(F)cc2)C2=C(CC(c3ccccc3)CC2=O)N1 (stereo not given) | -3.3 | -51.0
SMILES | Pf apPOL inh | mHTT CaM bind
COc1ccccc1C1=NOC(C(=O)Nc2c(C)n(C)n(-c3ccccc3)c2=O)C1 (stereo not given) | -6.9 | -2.1
CC[N+]1(CC(O)COc2ccc(C34CC5CC(CC(C5)C3)C4)cc2)CCCC1 (stereo not given) | -3.3 | 28.1
COCCC(=O)N1CCCC2(C1)Nc1ccccc1NC2=NC1CCCC1 (stereo not given) | -4.2 | 7.4
CCNc1nc(NC(C)C)nc(OCCNC(=O)COc2ccc(Cl)cc2Cl)n1 | -3.6 | 11.0
O=C1CC(c2ccco2)Sc2ccccc2N1Cc1cccc(F)c1 (stereo not given) | 1.7 | 4.2
O=C(Nc1c2c(nn1-c1ccc(Oc3ccccc3)cc1)CSC2)C1CC1 | -10.5 | 56.0*
C=CCOc1ccc(/C=C2/C(=O)N(c3ccc(Cl)c(Cl)c3)N=C2C)cc1OC | -4.5 | 6.0
O=C(Nc1c2c(nn1-c1cccc(Cl)c1)CSC2)c1ccco1 | -1.2 | 67.0*
O=C(O)c1ccc(NC(=O)c2cc3ccccc3o2)cc1 | -0.6 | 0.5
Cc1oc(C)c2c(=O)cc(-c3ccc4c(c3)OCO4)cc(O)c12 | 5.5 | 52.6*
